Source: PMC4336329 (PLoS ONE, 2015)
Among all 310,000 compounds or so, about 14,000 (4.5%) showed an effect of 50% or more. The effect is printed as a negative number. What follows is part of a selection rich in strong results, with near analogues and random picks from the rest.
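Further: peak tail current of the secondary pulse compared with the same well before compound.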

Each compound was assayed against human ether-à-go-go-related gene (hERG) potassium channel (human, UniProt Q12809) (assay: primary screen, population patch clamp on CHO cells stably expressing hERG; higher = less effect of the substance).
Chain of human ether-à-go-go-related gene (hERG) potassium channel (Q12809 whole entry, looked up): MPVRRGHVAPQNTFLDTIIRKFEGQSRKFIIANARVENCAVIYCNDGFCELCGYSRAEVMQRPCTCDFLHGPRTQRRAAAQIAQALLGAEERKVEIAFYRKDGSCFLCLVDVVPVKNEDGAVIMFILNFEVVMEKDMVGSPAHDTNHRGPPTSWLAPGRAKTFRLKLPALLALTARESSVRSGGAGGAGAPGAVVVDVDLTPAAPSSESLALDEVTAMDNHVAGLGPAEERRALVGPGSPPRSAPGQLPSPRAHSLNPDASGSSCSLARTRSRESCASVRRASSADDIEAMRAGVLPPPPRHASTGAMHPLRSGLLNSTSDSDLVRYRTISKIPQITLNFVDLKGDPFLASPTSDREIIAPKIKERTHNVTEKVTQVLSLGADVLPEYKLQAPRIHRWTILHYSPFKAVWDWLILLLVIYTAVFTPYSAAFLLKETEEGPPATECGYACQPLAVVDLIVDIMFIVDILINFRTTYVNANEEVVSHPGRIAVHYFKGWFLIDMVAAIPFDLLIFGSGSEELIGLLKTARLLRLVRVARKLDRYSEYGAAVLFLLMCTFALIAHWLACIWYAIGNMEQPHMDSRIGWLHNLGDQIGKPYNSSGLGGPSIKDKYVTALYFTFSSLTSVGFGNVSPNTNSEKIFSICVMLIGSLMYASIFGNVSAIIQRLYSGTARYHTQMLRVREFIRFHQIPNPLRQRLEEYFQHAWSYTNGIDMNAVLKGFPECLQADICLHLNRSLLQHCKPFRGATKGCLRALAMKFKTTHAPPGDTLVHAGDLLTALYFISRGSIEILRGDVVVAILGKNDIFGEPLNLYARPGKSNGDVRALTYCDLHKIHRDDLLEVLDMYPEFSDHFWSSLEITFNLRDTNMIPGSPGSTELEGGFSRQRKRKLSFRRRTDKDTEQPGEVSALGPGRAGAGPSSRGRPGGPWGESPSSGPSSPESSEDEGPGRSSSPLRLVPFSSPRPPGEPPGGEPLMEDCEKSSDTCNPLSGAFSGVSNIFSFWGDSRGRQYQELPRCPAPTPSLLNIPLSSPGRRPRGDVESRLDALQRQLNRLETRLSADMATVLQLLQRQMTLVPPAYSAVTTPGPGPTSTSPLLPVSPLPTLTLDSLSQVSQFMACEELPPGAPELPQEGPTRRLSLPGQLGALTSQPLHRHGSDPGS
In the case of `CN(CCc1ccccn1)C(=S)Nc1ccc(Cl)c(Cl)c1`, the “hERG current change (%, negative = inhibition) at 10uM” value was -3.59%.
In the case of `CCC(C)N(CCNC(=O)CC1Oc2ccc(C)cc2NC1=O)C1CCCCC1` (centres unmarked), the “hERG current change (%, negative = inhibition) at 10uM” value was -71.5%.
In the case of `C/C(=C\C(=O)c1cccnc1)Nc1ccc(O)cc1`, the “hERG current change (%, negative = inhibition) at 10uM” value was -6.35%.
With `CCN1CCCC1CNCc1ccc(OCc2ccc(Cl)nc2)c(OC)c1.Cl` (centres unmarked) the “hERG current change (%, negative = inhibition) at 10uM” value was -39.1%.
In the case of `COc1cc(C(=O)CSc2nncn2C)cc(OC)c1OC`, the “hERG current change (%, negative = inhibition) at 10uM” value was 6.63%.
With `COc1cccc(OC)c1OCCOc1ccc(C(=O)c2ccccc2)cc1` the “hERG current change (%, negative = inhibition) at 10uM” value was -4.82%.
For `Cc1ccc(CNS(=O)(=O)CCNC(=O)c2ccccc2)cc1`, the “hERG current change (%, negative = inhibition) at 10uM” value was -33.5%.
In the case of `Clc1ccc(Nc2c3c(nc4ncnn24)CCC3)cc1`, the “hERG current change (%, negative = inhibition) at 10uM” value was 8.29%.
`CC(C)c1nc(SCC(=O)N2CCCCCC2)c2c(=O)n(C)c(=O)n(C)c2n1` was tested, and the “hERG current change (%, negative = inhibition) at 10uM” value was -11.2%.
In the case of `COc1ccc(/C(C)=N/NC(=O)c2ccccc2OCc2ccccc2)c(OC)c1`, the “hERG current change (%, negative = inhibition) at 10uM” value was 11.2%.
For `O=C(/C=C/c1ccc([N+](=O)[O-])cc1)Nc1cccnc1`, the “hERG current change (%, negative = inhibition) at 10uM” value was -62.7%.
For `Cc1cc(NC(=O)NC(=O)c2ccccc2)no1`, the “hERG current change (%, negative = inhibition) at 10uM” value was 23.1%.
For `Cc1cccc(NC(=O)c2sc3ncn(CC(=O)N4CCN(c5ccccn5)CC4)c(=O)c3c2C)c1`, the “hERG current change (%, negative = inhibition) at 10uM” value was -61.4%.
`CC(=O)Nc1ccc(NC(=O)C2CCN(c3c(Cc4ccccc4)c(C)nc4ncnn34)CC2)cc1` was tested, and the “hERG current change (%, negative = inhibition) at 10uM” value was 2.74%.
For `Br.Cn1c(=N)n(CC(=O)c2ccc(Br)cc2)c2ccccc21`, the “hERG current change (%, negative = inhibition) at 10uM” value was -41%.
In the case of `COc1ccc(CCNC2CCc3ccccc3C2)cc1` (centres unmarked), the “hERG current change (%, negative = inhibition) at 10uM” value was -56%.
In the case of `O=C(NCC(c1ccco1)N1CCCC1)c1cc2cc(Cl)ccc2o1` (centres unmarked), the “hERG current change (%, negative = inhibition) at 10uM” value was -67.7%.
`O=C(CN(c1ccccc1)S(=O)(=O)c1ccccc1[N+](=O)[O-])Nc1cccnc1` was tested, and the “hERG current change (%, negative = inhibition) at 10uM” value was -21.1%.
For `COC(=O)c1ccc(OC(=O)CCS(=O)(=O)c2ccc(C)cc2)cc1`, the “hERG current change (%, negative = inhibition) at 10uM” value was -16.4%.
In the case of `COc1ccc(CN(CC(=O)NC2CCCC2)C(=O)c2ccc(-c3ccccc3)[nH]2)cc1`, the “hERG current change (%, negative = inhibition) at 10uM” value was -19.9%.
`O=C1N=C(N2CCN(Cc3ccccc3)CC2)S/C1=C/c1cccs1` was tested, and the “hERG current change (%, negative = inhibition) at 10uM” value was -41.1%.
`Cc1c(C#N)c(NC(=O)CCl)n(Cc2ccccc2)c1C` was tested, and the “hERG current change (%, negative = inhibition) at 10uM” value was 31.1%.
With `Cc1ccc(-c2noc(CCC(=O)Nc3ccc4c(c3)OCO4)n2)cc1` the “hERG current change (%, negative = inhibition) at 10uM” value was 3.68%.
With `Cc1nc(N2CCOCC2)c2c(C)c(C(=O)Nc3ccc(C(F)(F)F)cc3)sc2n1` the “hERG current change (%, negative = inhibition) at 10uM” value was -34.9%.
With `CCOc1ccccc1C1CC(c2ccccc2)Nc2nc(N)nn21.Cl` (centres unmarked) the “hERG current change (%, negative = inhibition) at 10uM” value was -11.9%.
`O=c1c2cc([N+](=O)[O-])ccc2nc2n1CCCC2` was tested, and the “hERG current change (%, negative = inhibition) at 10uM” value was 4.82%.
With `COC(=O)c1sccc1-n1cc(C#N)c(=O)n(C)c1=O` the “hERG current change (%, negative = inhibition) at 10uM” value was 17.9%.
With `COC(=O)C(Cc1ccccc1)OS(N)(=O)=O` (centres unmarked) the “hERG current change (%, negative = inhibition) at 10uM” value was 16.1%.
With `O=C(Nc1ccc(F)cc1F)C1CCCN(c2ncnc3c2nc2n3CCCCC2)C1` (centres unmarked) the “hERG current change (%, negative = inhibition) at 10uM” value was -62%.
For `COc1ccc(CN2C(=O)C(C)S/C2=N/N=C/c2ccco2)cc1` (centres unmarked), the “hERG current change (%, negative = inhibition) at 10uM” value was 6.37%.
With `O=C(Nc1ccc(F)cc1)c1ccc(S(=O)(=O)N2CCOCC2)o1` the “hERG current change (%, negative = inhibition) at 10uM” value was -13.1%.
`CCOc1ccccc1C(=O)Nc1cnn(Cc2ccc(F)cc2)c1` was tested, and the “hERG current change (%, negative = inhibition) at 10uM” value was -58.8%.
In the case of `O=C(Nc1nnc(-c2ccccc2)o1)c1cc(-c2cccs2)nc2ccccc12`, the “hERG current change (%, negative = inhibition) at 10uM” value was 2.29%.
With `Cc1cccc(CN2CCC(CNC(=O)Cn3ncc4c([nH]c5ccccc54)c3=O)CC2)c1` the “hERG current change (%, negative = inhibition) at 10uM” value was -23.1%.
For `COc1ccc(OCCn2cncn2)cc1`, the “hERG current change (%, negative = inhibition) at 10uM” value was 12.6%.
In the case of `CCN(Cc1ccncc1)C(=O)c1cc(COc2c(F)cccc2F)on1`, the “hERG current change (%, negative = inhibition) at 10uM” value was -36%.
For `COc1ccccc1N1CCN(C(=O)CSc2nnc3n2C(C)(C)Cc2ccccc2-3)CC1`, the “hERG current change (%, negative = inhibition) at 10uM” value was -37.4%.
With `O=C(NC(=S)N1CCCCC1c1cccnc1)c1ccc(F)cc1` (centres unmarked) the “hERG current change (%, negative = inhibition) at 10uM” value was 5.06%.
In the case of `NC(=O)C1CCN(C(=O)C2CC(=O)N(c3ccc(F)cc3)C2)CC1` (centres unmarked), the “hERG current change (%, negative = inhibition) at 10uM” value was 13.7%.
For `COc1cc(/C=N/NC(=O)CN2CCCCC2)ccc1OCc1ccc(Br)cc1`, the “hERG current change (%, negative = inhibition) at 10uM” value was -59%.
In the case of `Cc1cc(OCc2cc(C(=O)NCc3cc(C(C)C)no3)no2)cc(C)c1Cl`, the “hERG current change (%, negative = inhibition) at 10uM” value was 9.79%.
